This passage reports Potency, outcome and activity change, negative = cytotoxicity results from PubChem BioAssay (NCATS).

Assay [1] in a line: P-glycoprotein substrates identified in KB-3-1 adenocarcinoma cell line, qHTS therapeutic library screen (AID 1346986). Also: nearly all actives have a fitted effect of over 60% in size. Put shortly:
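Dose-response cytotoxicity, KB-3-1 vs P-gp-high KB-8-5-11, no colchicine in assay medium. Read: CellTiter-Glo at 72 h.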
(Quantitative high-throughput screening tests each substance at several concentrations.)

The nature of assay [2]: P-glycoprotein substrates identified in KB-8-5-11 adenocarcinoma cell line, qHTS therapeutic library screen (AID 1346987). Also: nearly all actives have a fitted effect of over 65% in size. As to activity change, negative = cytotoxicity: series mostly up to about 44 µM; % is scaled to controls: 0 for no effect and ±100 for the full control effect. Put shortly: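 Human cervical adenocarcinoma KB-8-5-11 cells, selected in colchicine to over-express P-gp and assayed without it, were exposed for 72 h to titrated compounds. An ATP-based luminescent viability signal gave AC50.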

Each structure is given as a SMILES string. Inconclusive results are not listed. Values without a mark were called inactive. Activity calls are given as the source filed them. Calls follow the shape of the dose curve; as a rule, active = well fitted curve in the direction sought with a large enough effect; inconclusive = small, poorly fitted or top-dose-only effect, or another doubt; inactive = no such curve, though single readings can be large; an effect the other way counts as inactive or inconclusive.

For the compound `CC12CCC3c4ccc(O)cc4CCC3C1CCC2OC1OC(C(=O)O)C(O)C(O)C1O` (centres undefined), the Potency result in assay [1] and in assay [2] was “inactive” throughout.
As to `COC(=O)C1=COC(OC2OC(CO)C(O)C(O)C2O)C2C1CC(OC(=O)C(O)CC(=O)O)C2C` (centres undefined), the Potency result in assay [1] and in assay [2] was “inactive” each time.
With `CC1(C)CCCC2(C)C(CO)C3CCC2C31` (centres undefined), the Potency result in assay [1] and in assay [2] was “inactive” each time.
`O=C(/C=C/c1ccc(O)cc1)O[C@H]1[C@@H]2C=CO[C@@H](O[C@@H]3O[C@H](CO)[C@@H](O)[C@H](O)[C@H]3O)[C@@H]2[C@@]2(CO)O[C@@H]12`: the Potency result in assay [1] and in assay [2] was “inactive” each time.
In the case of `C=C(C)[C@H]1C[C@@H](O)C(=C)CC[C@@H](O)C(=C)[C@@H](O)C1`, the Potency entry in assay [1] and in assay [2] was “inactive” throughout.
In the case of `O=C(/C=C/c1ccccc1)OCC1=CC[C@@H]2C(C(=O)O)=CO[C@@H](O[C@@H]3O[C@H](CO)[C@@H](O)[C@H](O)[C@H]3O)[C@H]12`, the Potency entry in assay [1] and in assay [2] was “inactive” each time.
Take `COCCN(C)Cc1ccc2nc3sc(C(=O)N(C)C4CCCCC4)cn3c2c1`: the Potency entry in assay [1] and in assay [2] was “inactive” throughout.
As for `O=C1N(CC2CCCCN2)CCN1c1ccccc1` (centres undefined), the Potency entry in assay [1] and in assay [2] was “inactive” each time.
Regarding `c1ccc(Nc2nc3c(s2)CCCc2[nH]ncc2-3)nc1`, the Potency result in assay [1] and in assay [2] was “inactive” throughout.
On to `O=c1c2cccnc2n(-c2cccc([N+](=O)[O-])c2)c(=O)n1Cc1ccncc1`, for which the Potency entry in assay [1] and in assay [2] was “inactive” throughout.
For `CC1=C2CC3OC3(C)CCC3OC3(C)CC2OC1=O` (centres undefined), the Potency result in assay [1] and in assay [2] was “inactive” throughout.
In the case of `CC1(C)CCC2(C(=O)OC3OC(COC4OC(CO)C(O)C(O)C4O)C(O)C(O)C3O)CCC3(C)C(=CCC4C5(C)CCC(O)C(C)(C(=O)O)C5CCC43C)C2C1O` (centres undefined), the outcome in assay [1] and in assay [2] was “inactive [at 9.29 µM]” in each case.
Consider `CC(/C=C/C1(O)C2(C)COC1(C)CC(=O)C2)O[C@@H]1O[C@H](CO)[C@@H](O)[C@H](O)[C@H]1O` (some centres undefined), for which the Potency entry in assay [1] and in assay [2] was “inactive” throughout.
Regarding `C=CCc1ccc(O[C@@H]2O[C@H](CO)[C@@H](O)[C@H](O)[C@H]2O)c(OC)c1`, the Potency entry in assay [1] and in assay [2] was “inactive” each time.
As for `CC1(C)C(=O)C(C)(C)c2cc(C(=O)Nc3ccc(C(=O)O)cc3)ccc21`, the Potency result in assay [1] and in assay [2] was “inactive” in each case.
Consider `O=C(O)[C@H]1CCCC[C@H]1C(=O)N1CCc2ccccc2[C@H]1CN1C(=O)c2ccccc2C1=O`, for which the Potency result in assay [1] and in assay [2] was “inactive” throughout.
On to `COc1cc(C2Oc3c(O)cc(CCCO)cc3C2CO)ccc1O[C@H]1O[C@H](C)[C@@H](O)[C@H](O)[C@@H]1O` (some centres undefined), for which the Potency entry in assay [1] and in assay [2] was “inactive” each time.
As for `CC1(C)CC[C@]2(C(=O)O)CC[C@]3(C)C(=CCC4[C@@]5(C)C[C@H](O)[C@H](O[C@@H]6OC[C@H](O)[C@H](O)[C@H]6O)[C@@](C)(CO)C5CC[C@]43C)[C@@H]2C1` (some centres undefined), the Potency result in assay [1] and in assay [2] was “inactive” each time.
For `CC(=O)C1CCC2(C)C3=C(CCC12C)C1(C)CCC(=O)C(C)(C)C1CC3` (centres undefined), the Potency result in assay [1] and in assay [2] was “inactive” throughout.
In the case of `COc1ccc2c(c1O)OC[C@H]1c3ccc(O)cc3O[C@@H]21`, the Potency entry in assay [1] and in assay [2] was “inactive” in each case.
In the case of `COc1cc(/C=C/C(=O)OC2CC(C)=C(C(=O)O)/C2=C/CO[C@@H]2O[C@H](CO)[C@@H](O)[C@H](O)[C@H]2O)ccc1O` (some centres undefined), the Potency result in assay [1] and in assay [2] was “inactive” in each case.
As for `COc1ncc(-c2ccc3c(Nc4cc(Oc5cc(F)cc(F)c5)cc(C(=O)O)c4)c(S(=O)(=O)NC4CC4)cnc3c2)c(OC)n1`, the Potency result in assay [1] and in assay [2] was “inactive” in each case.
As to `C/C=C(\C)C(=O)O[C@@H](C)[C@H]1CC[C@]2(O)C3CCC4C[C@@H](OC5CC(OC)C(OC6CC(OC)C(OC7CC(OC)C(OC8OC(C)C(OC9OC(CO)C(O)C(O)C9O)C(OC)C8O)C(C)O7)C(C)O6)C(C)O5)CC[C@]4(C)C3[C@H](O)[C@@H](O)[C@]12C` (some centres undefined), the outcome in assay [1] was “inactive [at 9.29 µM]”. Moreover, in assay [2], the activity change, negative = cytotoxicity was 2.39% [at 9.29 µM].
The matching figures for `C[C@@H]1O[C@@H](O[C@H]2[C@H](O[C@H]3[C@H](O[C@H]4CC[C@@]5(C)C(CC[C@]6(C)C5CC=C5[C@@H]7CC(C)(C(=O)O)C[C@@H](O)[C@]7(C)CC[C@]56C)[C@@]4(C)CO)O[C@H](C(=O)O)[C@@H](O)[C@@H]3O)O[C@H](CO)[C@H](O)[C@@H]2O)[C@H](O)[C@H](O)[C@H]1O` (some centres undefined): “inactive [at 9.29 µM]” and 7.09% [at 9.29 µM].
As for `CC1OC(OC2C(CO)OC(OCC3OC(OC(=O)C45CCC(C)(C)CC4C4=CCC6C7(C)CCC(OC8OC(C(=O)O)C(O)C(OC9OC(CO)C(O)C(O)C9O)C8O)C(C)(C)C7CCC6(C)C4(C)CC5)C(O)C(O)C3O)C(O)C2O)C(O)C(O)C1O` (centres undefined), the outcome in assay [1] and in assay [2] was “inactive [at 9.29 µM]” in each case.
Turning to `C[C@@H]1O[C@@H](O[C@H]2[C@H](O[C@H]3CC[C@@]4(C)C(CC[C@]5(C)C4CC=C4[C@@H]6CC(C)(C)CC[C@]6(C(=O)O)CC[C@]45C)[C@]3(C)CO)OC[C@H](O)[C@@H]2O)[C@H](O)[C@H](O[C@@H]2OC[C@@H](O)[C@H](O)[C@H]2O)[C@H]1O` (some centres undefined), in assay [1], the outcome is “inactive [at 9.29 µM]”. Further, the activity change, negative = cytotoxicity in assay [2] was -3.86% [at 9.29 µM].
Regarding `C=CC1(C)CC(O)C2(CCC3C(C)(C(=O)O)CCCC3(C)C2=O)C1` (centres undefined), the Potency entry in assay [1] and in assay [2] was “inactive” each time.
Regarding `OCCc1ccc(O[C@@H]2O[C@H](CO)[C@@H](O)[C@H](O)[C@H]2O)c(O)c1`, the Potency entry in assay [1] and in assay [2] was “inactive” throughout.
As to `C=C(C(=O)OC)C1CCC2(C)C(O[C@@H]3O[C@H](CO)[C@@H](O)[C@H](O)[C@H]3O)CC(=O)C(C)C2C1O` (some centres undefined), the Potency result in assay [1] and in assay [2] was “inactive” throughout.
As to `CC(=O)OC[C@@]12[C@@H](OC(C)=O)C[C@@H](C)[C@](C)([C@@H]3C[C@H]4C=CO[C@H]4O3)[C@H]1CCC[C@]21CO1`, the Potency result in assay [1] and in assay [2] was “inactive” in each case.
As to `C=Cc1cc(O)cc2nc(-c3ccc(O)c(F)c3)oc12`, the Potency entry in assay [1] and in assay [2] was “inactive” in each case.
As for `C=C1CC[C@H]2[C@@H](/C=C(\C)C(=O)[C@@]3(OC(C)=O)C[C@H](C)[C@H](OC(C)=O)[C@@H]3[C@H]1OC(C)=O)C2(C)C`, the Potency result in assay [1] and in assay [2] was “inactive” each time.
As to `CCn1c2ccccc2c2cc(CNC)ccc21`, the Potency result in assay [1] and in assay [2] was “inactive” throughout.
As for `CCn1cc(C2=NOC(C(=O)Nc3c(C)n(C)n(-c4ccccc4)c3=O)C2)c(C)n1` (centres undefined), the Potency result in assay [1] and in assay [2] was “inactive” in each case.
Take `CC(=O)OC[C@]12[C@H](OC(C)=O)C(=O)[C@@H]3[C@@H](OC(C)=O)[C@@]14O[C@@]3(C)COC(=O)c1cccnc1[C@@H](C)[C@H](C)C(=O)O[C@@H]([C@H](OC(C)=O)[C@@H]2OC(C)=O)[C@]4(C)O`: the Potency result in assay [1] and in assay [2] was “inactive” throughout.
Turning to `CC1CCC2C(C(=O)O)=CC3C(O)C(C)(C)CC123` (centres undefined), the Potency entry in assay [1] and in assay [2] was “inactive” in each case.
Regarding `C[C@@H]1O[C@@H](O[C@H]2[C@H](O)[C@@H](C(=O)O)O[C@@H](O[C@H]3CC[C@@]4(C)C(CC[C@]5(C)C4CC=C4C6CC(C)(C)CC[C@]6(C(=O)O)CC[C@]45C)C3(C)C)[C@@H]2O[C@@H]2O[C@H](CO)[C@@H](O)[C@H](O)[C@H]2O)[C@H](O)[C@H](O)[C@H]1O` (some centres undefined), the outcome in assay [1] and in assay [2] was “inactive [at 9.29 µM]” each time.
Regarding `CC(=O)OCCC(C)CCC1C(C)(O)CCC2C(C)(C)CCCC21C` (centres undefined), the Potency entry in assay [1] and in assay [2] was “inactive” throughout.
Consider `Nc1nonc1C(=Nc1ccc(F)c(Cl)c1)NO`, for which the Potency result in assay [1] and in assay [2] was “inactive” throughout.
Regarding `COC(=O)C1=COC(O[C@@H]2O[C@H](CO)[C@@H](O)[C@H](O)[C@H]2O)/C(=C\COC(=O)c2ccc(OC3OC(CO)C(O)C(O)C3O)c(OC)c2)C1CC(=O)OCCc1ccc(O)cc1` (some centres undefined), the outcome in assay [1] and in assay [2] was “inactive [at 9.29 µM]” in each case.
Turning to `CC[C@H](/C=C/[C@@H](C)[C@H]1CC[C@H]2[C@@H]3CC=C4C[C@@H](O)CC[C@]4(C)[C@H]3CC[C@]12C)C(C)C`, in assay [1], the outcome was “inactive [at 5.11 µM]”. For the same compound, the activity change, negative = cytotoxicity in assay [2] is 0.93% [at 5.11 µM].
Take `CCOc1nc2cccc(C(=O)O)c2n1Cc1ccc(-c2ccccc2-c2noc(=O)[nH]2)cc1`: the Potency result in assay [1] and in assay [2] was “inactive” throughout.
As for `CCC(C)/C=C(C)/C=C/C1=CC2=C(Cl)C(=O)C(C)(OC(C)=O)C(=O)C2=CN1C1CCCCN(C(CCC(N)=O)C(=O)O)C1=O` (centres undefined), the Potency result in assay [1] and in assay [2] was “inactive” each time.
`COc1c(C)c(OCC=C(C)C)cc2c1C(=O)NC2=O`: the Potency result in assay [1] and in assay [2] was “inactive” throughout.
Turning to `CC(/C=C/C1(O)C(C)CC(O)CC1(C)C)OC1OC(CO)C(O)C(O)C1O` (centres undefined), the Potency entry in assay [1] and in assay [2] was “inactive” throughout.
On to `COc1c(C)c2c(c(O)c1C/C=C(\C)CC/C=C(\C)CCC(=O)O)C(=O)OC2`, for which the Potency result in assay [1] and in assay [2] was “inactive” in each case.
For the compound `Cc1ccc2c(c1)C=Cc1cc(C)ccc1C2c1cn(Cc2ccc(C(=O)Nc3nn[nH]n3)o2)c(=O)[nH]c1=S`, the Potency result in assay [1] and in assay [2] was “inactive” throughout.
Take `CC1(CO)CC[C@]2(C(=O)O[C@@H]3O[C@H](CO)[C@@H](O)[C@H](O)[C@H]3O)CC[C@]3(C)C(=CCC4[C@@]5(C)CC[C@H](O[C@@H]6O[C@H](C(=O)O)[C@@H](O)[C@H](O)[C@H]6O)C(C)(C)C5CC[C@]43C)C2C1` (some centres undefined): the outcome in assay [1] is “inactive [at 9.29 µM]”. Moreover, the activity change, negative = cytotoxicity in assay [2] is 7.12% [at 9.29 µM].
As for `CC(C#N)C(C)O[C@@H]1O[C@H](CO)[C@@H](O)[C@H](O)[C@H]1O` (some centres undefined), the Potency entry in assay [1] and in assay [2] was “inactive” in each case.
For `Cc1cc(O)cc(Oc2cc(C)c(C(=O)O)c(O)c2)c1`, the Potency entry in assay [1] and in assay [2] was “inactive” in each case.
As for `NCCCC[C@H](NC(=O)[C@@H]1Cc2ccccc2CN1C(=O)CCC(=O)c1ccccc1)C(=O)NCC(c1ccccc1)c1ccccc1`, the Potency result in assay [1] and in assay [2] was “inactive” each time.
As for `CC(=O)O[C@@H]1C[C@]2(C)[C@@]3(CCC4[C@@]5(C)CC[C@H](O[C@@H]6O[C@H](C(=O)O)[C@@H](O)[C@H](O[C@@H]7O[C@H](CO)[C@H](O)[C@H](O)[C@H]7O[C@@H]7O[C@@H](C)[C@H](O)[C@@H](O)[C@H]7O[C@@H]7OC[C@](O)(CO)[C@H]7O)[C@H]6O[C@@H]6O[C@H](CO)[C@H](O)[C@H](O)[C@H]6O)C(C)(C)C5CC[C@]42C)O[C@@H](O)[C@]12C3CC(C)(C)[C@@H](OC(=O)/C=C/c1ccc(O)c(O)c1)[C@@H]2OC(=O)/C=C/c1ccccc1` (some centres undefined), the outcome in assay [1] and in assay [2] was “inactive [at 9.29 µM]” throughout.
